Counter-ions that a name gives are not always drawn.
Legend:
[1] = tested on: HCC1937; test: relative cell viability, compound + RSL3, vs DMSO (fraction of DMSO control); higher = less growth inhibition; conditions: 72 h
[2] = tested on: MDA-MB-231; test: as above; conditions: 72 h
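Further: breast cancer cell viability read out with the CCK-8 kit after co-treatment of each compound with the ferroptosis inducer RSL3.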

SMILES	relative cell viability [1]	relative cell viability [2]
CC(C)(CCCCCC(O)CCCCCC(C)(C)C(=O)O)C(=O)O + COC(=O)c1ccc([C@H]2c3[nH]c4ccccc4c3C[C@H](C(=O)OC)N2C(=O)CCl)cc1 [RSL3]	0.288	0.337
O=C(Nc1cccnc1)N1CCC(Cc2cccc(Oc3ccc(C(F)(F)F)cn3)c2)CC1 + COC(=O)c1ccc([C@H]2c3[nH]c4ccccc4c3C[C@H](C(=O)OC)N2C(=O)CCl)cc1 [RSL3]	0.727	0.644
CC(C)n1c(/C=C/C(O)CC(O)CC(=O)O)c(-c2ccc(F)cc2)c2ccccc21 (centres undefined) [Fluvastatin sodium salt] + COC(=O)c1ccc([C@H]2c3[nH]c4ccccc4c3C[C@H](C(=O)OC)N2C(=O)CCl)cc1 [RSL3]	0.504	0.547
COc1cc(N2CCN(C)CC2)ccc1Nc1ncc2c(n1)N(C)c1ccccc1C(=O)N2 + COC(=O)c1ccc([C@H]2c3[nH]c4ccccc4c3C[C@H](C(=O)OC)N2C(=O)CCl)cc1 [RSL3]	0.213	0.375
C[C@H](CCC(=O)O)[C@H]1CC[C@H]2[C@@H]3CC[C@@H]4C[C@H](O)CC[C@]4(C)[C@H]3CC[C@]12C [Lithocholic acid] + COC(=O)c1ccc([C@H]2c3[nH]c4ccccc4c3C[C@H](C(=O)OC)N2C(=O)CCl)cc1 [RSL3]	0.844	0.649
CC(C)CCC[C@@H](C)[C@H]1CC[C@H]2[C@@H]3CCC4=CC(=NO)CC[C@]4(C)[C@H]3CC[C@]12C [Olesoxime] + COC(=O)c1ccc([C@H]2c3[nH]c4ccccc4c3C[C@H](C(=O)OC)N2C(=O)CCl)cc1 [RSL3]	0.454	0.689
COc1cc(N2CCN(C)CC2)ccc1Nc1ncc2c(n1)N(C1CCC1)C(=O)N(c1c(C)cccc1C)C2 + COC(=O)c1ccc([C@H]2c3[nH]c4ccccc4c3C[C@H](C(=O)OC)N2C(=O)CCl)cc1 [RSL3]	0.334	0.747
